About 83,000 compounds went through this panel and 20% of them were active in at least one assay; those are over-represented in the sample as a whole.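 Method: cells in 96-well plates; compound added at one concentration; 48 h incubation; percent growth measured; values under 10 scored active.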 Unmarked numbers belong to inactive results. Calls of active or inactive are those of the source.
Experiments:
Assay in all cases: NCI-60 one-dose screen, 48 h (100 = growth as untreated, 0 = no growth, -100 = all killed)
Conditions in all cases: 10 µM
RPMI-8226 leukemia = test system: RPMI-8226 leukemia
OVCAR-8 ovarian = test system: OVCAR-8 ovarian
OVCAR-5 ovarian = test system: OVCAR-5 ovarian
OVCAR-4 ovarian = test system: OVCAR-4 ovarian
SK-OV-3 ovarian = test system: SK-OV-3 ovarian
IGROV1 ovarian = test system: IGROV1 ovarian
OVCAR-3 ovarian = test system: OVCAR-3 ovarian
HS 578T breast = test system: HS 578T breast
NCI/ADR-RES ovarian = test system: NCI/ADR-RES ovarian
T-47D breast = test system: T-47D breast
MDA-MB-435 melanoma = test system: MDA-MB-435 melanoma
SW-620 colon = test system: SW-620 colon
MCF7 breast = test system: MCF7 breast
HCT-116 colon = test system: HCT-116 colon
HCC-2998 colon = test system: HCC-2998 colon
KM12 colon = test system: KM12 colon
BT-549 breast = test system: BT-549 breast

| Structure (SMILES) | growth (RPMI-8226 leukemia) | growth (OVCAR-8 ovarian) | growth (OVCAR-5 ovarian) | growth (OVCAR-4 ovarian) | growth (SK-OV-3 ovarian) | growth (IGROV1 ovarian) | growth (OVCAR-3 ovarian) | growth (HS 578T breast) | growth (NCI/ADR-RES ovarian) | growth (T-47D breast) | growth (MDA-MB-435 melanoma) | growth (SW-620 colon) | growth (MCF7 breast) | growth (HCT-116 colon) | growth (HCC-2998 colon) | growth (KM12 colon) | growth (BT-549 breast) |
| --- | --- | --- | --- | --- | --- | --- | --- | --- | --- | --- | --- | --- | --- | --- | --- | --- | --- |
| CSc1nc(=O)n(Cc2ccc(Cl)cc2)c(=O)[nH]1 | 103% | 98.8% | 102% | 110% | 99.7% | 132% | 114% | 105% | 105% | 90.1% | 114% | 110% | 99.3% | 103% | 103% | 108% | – |
| Cc1cccc(NC2=C(C#N)C(=O)NC3(CCCC3)S2)c1 | 90% | 100% | 103% | 103% | 103% | 168% | 116% | 103% | 100% | 102% | 101% | 103% | – | 105% | 95.8% | 104% | 102% |
| CCN1CCC(CCOC)(CN2c3ccccc3Sc3ccc(Cl)cc32)C1 (stereo not given) | 47.4% | 73.7% | 54.4% | 46.3% | 78.7% | 30.7% | 64.8% | 51.5% | 75.8% | 70.5% | 10.9% | 54% | 22.9% | 28.8% | 40.5% | 29.8% | – |
| N=C(N)c1ccc(-c2ccc(-c3cccs3)s2)s1 | -46.6% (active) | -47.2% (active) | 0.532% (active) | -64.1% (active) | 74.2% | 3.96% (active) | -89.2% (active) | -27.1% (active) | -29.3% (active) | 70.2% | -88.5% (active) | -66.4% (active) | -65% (active) | -87% (active) | -80.3% (active) | – | – |
| O=[N+]([O-])c1ccc(Oc2cccnc2)c([N+](=O)[O-])c1 | 25.4% | 91.7% | 93.6% | 50.2% | 104% | 92.2% | 66.2% | 81.9% | 51.4% | 61.1% | 26.9% | 1.5% (active) | – | 8.43% (active) | – | 56.8% | 72.3% |
| CCOC(=O)N1C=CC2C=CC1C1C=CC=CC2N1C(=O)OCC (stereo not given) | 89.5% | 96.5% | 95% | 97.8% | 97% | 97.8% | 100% | 87.5% | 95.3% | 98.9% | 3.79% (active) | 82% | 76.8% | – | 82.1% | 84.9% | 89.4% |
| O=C1/C(=C\c2ccc(Br)cc2)CN(C(=O)c2ccccc2F)C/C1=C\c1ccc(Br)cc1 | -37.7% (active) | 1.47% (active) | 69.4% | 18.2% | 27.2% | -31.4% (active) | -52.6% (active) | 24.1% | 12.7% | 53.3% | -44.9% (active) | -56.4% (active) | -33.5% (active) | -76.1% (active) | -81.3% (active) | – | – |
| CN(C)c1ccc(N=C2C=CC(=O)c3ccccc32)cc1 | 65.4% | 76.3% | 88% | 71.5% | 95.4% | 88.6% | 23.8% | 95.6% | 85.5% | 81.3% | -87% (active) | 93.3% | 53.1% | – | 67.3% | 54.8% | 94.5% |
| COc1ccc(/C=C/C(=O)Nc2ccc(-c3nc4ccc(OC)cc4s3)cc2)cc1 | 96.4% | 106% | 108% | 128% | 104% | 118% | 124% | 108% | 101% | 101% | 102% | 114% | 85.3% | 105% | 110% | 111% | – |
| CCCCCCc1cc(N=Nc2ccc(S(=O)(=O)Nc3cc(C)nc(C)n3)cc2)c(O)cc1O | 95.5% | 99.7% | 113% | 108% | 101% | 96.2% | 109% | 110% | 99.9% | 93.9% | 100% | 113% | 92.7% | – | 101% | 104% | 89.9% |
| CC(=O)[C@H]1CC[C@H]2[C@@H]3CCC4=CC(=O)C=C[C@]4(C)[C@H]3CC[C@]12C | 68% | 92.4% | 93.2% | 87.2% | 104% | 94.8% | 106% | 96.2% | 98.4% | 86.8% | 98.7% | 108% | – | 85.6% | 99.2% | 107% | 98% |
| COc1ccc(-c2cc(/C=C3\C(=O)Nc4ccc(OC)cc43)[nH]n2)cc1 | 20.6% | 48.8% | 82.5% | 79.8% | 33.6% | 31.8% | 2.64% (active) | 14% | 21.7% | 47.3% | -25.1% (active) | 19.3% | – | 25.3% | 52.8% | 8.99% (active) | 61.5% |
| COc1ccc2c(c1)O/C(=C\c1ccc([N+](=O)[O-])o1)C2=O | -10.7% (active) | -8.18% (active) | 12.4% | -1.31% (active) | 67.6% | -14.2% (active) | -8.36% (active) | 21.4% | 16% | -0.109% (active) | -72.5% (active) | -53.8% (active) | – | -39% (active) | -26.8% (active) | -11.5% (active) | -50% (active) |
| COc1cccc(NC(=O)c2sc3nc4c(cc3c2N)C(O)CCC4)c1 (stereo not given) | 7.49% (active) | 17.5% | 50.3% | 49.1% | 24% | 27.7% | -34.6% (active) | 29.7% | 8.86% (active) | 62.1% | -32.5% (active) | 23.8% | – | – | 19.6% | 16.7% | 44.4% |
| COc1ccc2c(c1)/C(=C\c1c[nH]c3ccc(OC)cc13)C(=O)N2 | 36.7% | 59.7% | 64.8% | 57.6% | 52.8% | 41.7% | 52.6% | 46.9% | 28.1% | 49.7% | -11.5% (active) | 15.1% | 29.6% | 30.1% | 49.4% | 10.1% | – |
| c1ccc(C(NC2CC3CCC2C3)c2ccccc2)cc1 (stereo not given) | 96.2% | 105% | 101% | 108% | 95.9% | 109% | 114% | 111% | 103% | – | 91.6% | 106% | 98.4% | 89.9% | 102% | 95% | 78.4% |
| O=C1OCC2=C1C(c1ccc(Cl)c(Cl)c1)c1cc3c(cc1N2CCO)OCCO3 (stereo not given) | 18.7% | 27.7% | 34.3% | 55.7% | 29.5% | 34.6% | -53.7% (active) | -13.3% (active) | 3.69% (active) | 62.2% | -52.6% (active) | 19% | 20.4% | 19.8% | – | 4.49% (active) | – |
| Cc1c(Cl)cccc1NC(=O)c1sc2nc3c(cc2c1N)C(=O)CCC3 | 5.08% (active) | 13.5% | 31.8% | 40.4% | 14.4% | 9.61% (active) | -40.1% (active) | 17.1% | 2.57% (active) | – | -43.6% (active) | 18.3% | 13.5% | 14.3% | 25.8% | 11.1% | 49.9% |
| O=C(Nc1ccncc1)C(=O)c1cn(S(=O)(=O)c2ccc(F)cc2)c2ccccc12 | 15.5% | 30% | 72.4% | 66.9% | 91.2% | 26.8% | -21.9% (active) | 50.4% | 2.06% (active) | 52.5% | -20.3% (active) | 12% | 12.6% | 11.6% | 61.6% | 18.1% | – |
| COc1cc(-c2cc(C(=O)N3CCN(C(=O)c4ccccc4NCc4cccs4)CC3)nc3cc(-c4ccccc4)nn23)cc(OC)c1OC | 75.2% | 90% | 86.6% | 89.4% | 86.7% | 36.6% | 9.27% (active) | 85.7% | 52.6% | – | 6.28% (active) | 51% | 23.6% | 55.9% | 101% | 27.5% | 83.8% |

From PubChem BioAssay (NCI)
